In PubChem BioAssay (NCATS) one finds Potency data, which are given here for 3 molecules.

Results filed as inconclusive are left out. Activity calls are given as the source filed them. Calls follow the shape of the dose curve; as a rule, active = well fitted cell-killing curve with a large enough effect; inconclusive = small, poorly fitted or top-dose-only effect, or effect the other way; inactive = no such curve, though single readings can be large or run the other way.

The nature of test [1]: Viability qHTS for spleen associated tyrosine kinase inhibitor (SYKi) naive MV4-11 cells (AID 1963823). Also: nearly all actives have a fitted effect of over 40% in size. To be noted: MV4-11 AML viability, CellTiter-Glo luminescence, 72 h; series mostly up to 45 µM. The essentials:
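In this viability screen, compounds acted on SYK inhibitor naive MV4-11 cells for three days (72 hr, 37 C). Remaining viable cells were measured by CellTiter-Glo luminescence following a 10 min room-temperature development.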

A short description of test [2]: Viability qHTS for spleen associated tyrosine kinase inhibitor (SYKi) drug resistant MV4-11 cells (AID 1963824). Also: nearly all actives have a fitted effect of over 35% in size. To be noted: SYKi-resistant MV4-11 viability, CellTiter-Glo, 72 h; series mostly up to 45 µM. The essentials: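 SYK-inhibitor-resistant MV4-11 AML cells were seeded at 500 per well onto compound and cultured 72 hours (37 °C, 5% CO2). CellTiter-Glo was then added, and after 10 min at room temperature, luminescence gave viability.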
For orientation: Quantitative high-throughput screening tests each substance at several concentrations.
Potency is read from the fitted curve at half-maximal effect.

Regarding `CC(C)[C@@](C)(O)[C@@H]1CN(c2nc(-c3[nH]nc4ncccc34)c(F)cc2Cl)CCN1`, the Potency in test [1] is 366 nM (active); in test [2] it was 731 nM (active).

On to `O=C(/C=C/c1ccc(O)cc1)O[C@H]1[C@@H]2C=CO[C@@H](O[C@@H]3O[C@H](CO)[C@@H](O)[C@H](O)[C@H]3O)[C@@H]2[C@@]2(CO)O[C@@H]12`, for which the Potency result in test [1] and in test [2] was “inactive” in each case.

Take `CC1NC(=O)CNC(=O)C(C(C)C)NC(=O)C2CCCN2C(=O)C(C(C)C)NC(=O)C(Cc2c[nH]c3ccccc23)NC1=O` (stereo unspecified): the Potency entry in test [1] and in test [2] was “inactive” throughout.
